The list shows a part of the results. Results filed as inconclusive are left out. The source made the active and inactive calls. Calls follow the shape of the full dose curve.

Peroxisome proliferator-activated receptor gamma (Homo sapiens), sequence (P37231 whole entry, looked up, the tested form may be a part): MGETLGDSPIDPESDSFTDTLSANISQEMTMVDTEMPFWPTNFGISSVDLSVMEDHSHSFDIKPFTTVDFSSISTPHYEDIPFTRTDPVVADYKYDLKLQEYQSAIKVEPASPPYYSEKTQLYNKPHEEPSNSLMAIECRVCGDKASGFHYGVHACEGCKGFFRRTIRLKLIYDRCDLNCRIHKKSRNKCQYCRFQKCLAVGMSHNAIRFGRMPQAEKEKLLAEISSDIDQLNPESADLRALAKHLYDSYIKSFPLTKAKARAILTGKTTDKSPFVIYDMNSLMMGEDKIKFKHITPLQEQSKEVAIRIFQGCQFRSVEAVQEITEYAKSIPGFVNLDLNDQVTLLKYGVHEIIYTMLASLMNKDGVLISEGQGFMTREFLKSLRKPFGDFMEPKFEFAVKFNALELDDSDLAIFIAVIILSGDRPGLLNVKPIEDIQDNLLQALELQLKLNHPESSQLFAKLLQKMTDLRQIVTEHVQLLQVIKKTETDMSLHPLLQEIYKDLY

This assay addresses Peroxisome proliferator-activated receptor gamma (Homo sapiens) (UniProt P37231). In words: PPAR gamma Selectivity Assay For Inhibitors of the Interaction of Thyroid Hormone Receptor and Steroid Receptor Coregulator 2. The conditions noted are these: PPARg LBD / Texas Red DRIP-2 peptide, fluorescence polarization, 3 h. The text has this: NIH Molecular Libraries Probe Production Network [MLPCN] NIH Chemical Genomics Center [NCGC] MLPCN Grant: DK058080 Assay Provider: R. Kip Guy, St. Jude Children's Research Hospital NCGC Assay Overview: Thyroid receptor (TR) regulates many homeostatic processes including basal metabolism, cardiovascular function, body weight, and lipid trafficking. TR modulators are potential therapeutics for obesity and hyperlipidemias but current thyroid analogs have undesirable side effects, particularly cardiac stimulation. This secondary assay characterized compounds identified in the qHTS for Inhibitors of the Interaction of Thyroid Hormone Receptor and Steroid Receptor Coregulator 2 (PubChem AID 1485) for selectivity against PPAR gamma. […] Small molecule inhibitors that block the interaction of PPAR and DRIP-2 are detected by a decrease in fluorescence polarization. […]
NCGC Assay Protocol Summary: Twenty uL/well 2 uM PPAR gamma and 10 nM Tx-DRIP-2 peptide in protein buffer (20 mM TRIS, pH 7.5, 100 mM NaCl, 0.01% NP-40, 20 uM roziglitazone, and 4% DMSO) was dispensed into black solid 384-well plates (Costar 3710) using a Biomek FX (Beckman Coulter) liquid handling system. […] The plates were read by an Envision (Perkin Elmer) to detect Texas Red polarization of Tx-DRIP-2 (555 nm excitation and 632 nm emission).
In the case of `O=C(COC(=O)c1cccc([N+](=O)[O-])c1)NC1C2CC3CC(C2)CC1C3` (stereo unspecified), the molecule was called inactive.

Values taken from PubChem BioAssay AID2449 (National Center for Advancing Translational Sciences (NCATS), 2010).
